Data from PubChem BioAssay (EPA / NIEHS).
Where “and” joins values, the source holds several entries; their conditions need not be identical. Identical values can stand only once. Calls of active or inactive are those of the source. How the source made its calls: active means hit-call score of the fitted dose curve at least 0.9, where 1 is the maximum; inactive means score below 0.9.

Experiments:
Details in all cases: mRNA level, 48 h; actives raise or lower the signal
CYP3A5 (gene 1577) = experiment: LTEA_HepaRG_CYP3A5: Life Technologies and Expression Analysis (LTEA) Assay for CYP3A5 using HepaRG (AID 2283493)
Outline: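 Readout was CYP3A5 mRNA by qRT-PCR. HepaRG cultures were exposed for 48 h in serum-free induction medium to chemicals at up to 100 uM, and responses were fitted in both directions relative to DMSO vehicle.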

[1] = read-out: Cytochrome P450 4A22 (Homo sapiens) (UniProt Q5TCH4); experiment: LTEA_HepaRG_CYP4A22: Life Technologies and Expression Analysis (LTEA) Assay for Cytochrome P450 4A22 (CYP4A22) using HepaRG (AID 2283495)
Outline: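 HepaRG, 48 h post-plating -> serum-free induction medium; dosed 48 h, duplicate, 8 conc. (100 uM top, half-log), 0.5% DMSO. Readout: CYP4A22 mRNA by qRT-PCR, ACTB/GAPDH/POLR2A normalization; gain/loss fit relative to DMSO.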

[2] = read-out: Cytochrome P450 7A1 (Homo sapiens) (UniProt P22680); experiment: LTEA_HepaRG_CYP7A1: Life Technologies and Expression Analysis (LTEA) Assay for Cytochrome P450 7A1 (CYP7A1) using HepaRG (AID 2283496)
Outline: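 Using 0.5% DMSO as vehicle and baseline, chemicals were tested in duplicate over an 8-point range from 100 uM on HepaRG cells for 48 h; qRT-PCR signals were normalised to ACTB, GAPDH and POLR2A.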

[3] = read-out: Glutathione S-Transferase (GSTA2), GSTA2 (gene 2939); experiment: LTEA_HepaRG_GSTA2: Life Technologies and Expression Analysis (LTEA) Assay for Glutathione S-Transferase (GSTA2) using HepaRG (AID 2283497)
Outline: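 GSTA2 transcript levels came from Fluidigm TaqMan qRT-PCR normalized to three housekeeping genes, fitted in both directions against DMSO. HepaRG cultures received chemicals for 48 h in serum-free induction medium (0.5% DMSO), 8 half-log concentrations up to 100 uM, duplicate.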

[4] = read-out: Glutamate-cysteine ligase catalytic (GCLC), GCLC (gene 2729); experiment: LTEA_HepaRG_GCLC: Life Technologies and Expression Analysis (LTEA) Assay for Glutamate-cysteine ligase catalytic (GCLC) using HepaRG (AID 2283498)
Outline: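 Expression by TaqMan qRT-PCR, normalized to three housekeeping genes (ACTB, GAPDH, POLR2A), with up- or down-regulation fitted against DMSO. HepaRG cells dosed in duplicate for 48 h with 8 half-log concentrations up to 100 uM, vehicle 0.5% DMSO.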

[5] = read-out: growth arrest and DNA damage 45 (GADD45G), GADD45G (gene 10912); experiment: LTEA_HepaRG_GADD45G: Life Technologies and Expression Analysis (LTEA) Assay for growth arrest and DNA damage 45 (GADD45G) using HepaRG (AID 2283499)
Outline: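 HepaRG, 48 h exposure, top 100 uM, half-log 8-point series, 0.5% DMSO vehicle, duplicates. Readout: GADD45G transcript by qRT-PCR (Fluidigm array), housekeeping-normalised (ACTB/GAPDH/POLR2A). Bidirectional curve fit vs DMSO baseline.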

[6] = read-out: Glutathione S-transferase M3 (GSTM3), GSTM3 (gene 2947); experiment: LTEA_HepaRG_GSTM3: Life Technologies and Expression Analysis (LTEA) Assay for Glutathione S-transferase M3 (GSTM3) using HepaRG (AID 2283501)
Outline: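 qRT-PCR read-out of GSTM3 transcript, normalized to three housekeeping genes, from human HepaRG cells after 48 h chemical exposure. Eight-point half-log series, top 100 uM, 0.5% DMSO vehicle; gain or loss fitted relative to DMSO baseline.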

[7] = read-out: Heat shock 70 kDa protein 1 (HSPA1A), gene 3303; experiment: LTEA_HepaRG_HSPA1A: Life Technologies and Expression Analysis (LTEA) Assay for Heat shock 70 kDa protein 1 (HSPA1A) using HepaRG (AID 2283502)
Outline: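 An oxidative-stress marker readout: HepaRG cells treated 48 h in duplicate with an eight-point series (highest 100 uM) had HSPA1A mRNA quantified by TaqMan qRT-PCR. Activity was fitted in both directions using 0.5% DMSO as baseline.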

[8] = read-out: Hypoxia-inducible factor 1-alpha (Homo sapiens) (UniProt Q16665); experiment: LTEA_HepaRG_HIF1A: Life Technologies and Expression Analysis (LTEA) Assay for Hypoxia-inducible factor 1 (HIF1A) Trancription factor using HepaRG (AID 2283503);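 further: HIF1A transcript by TaqMan qRT-PCR normalized to ACTB GAPDH and POLR2A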
Outline: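 Gain- or loss-of-signal HIF1A mRNA changes are fitted against a DMSO baseline. HepaRG cultures receive eight concentrations, highest 100 uM, for 48 h in serum-free induction medium with 0.5% DMSO.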

HGF (gene 3082) = experiment: LTEA_HepaRG_HGF: Life Technologies and Expression Analysis (LTEA) Assay for Hepatocyte Growth Facto (HGF) using HepaRG (AID 2283505)
Outline: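 HepaRG, 48 h dosing, 8-pt half-log series from 100 uM in 0.5% DMSO, duplicates. Readout: TaqMan qRT-PCR of HGF mRNA, housekeeping-normalized; bidirectional curve fit vs DMSO baseline.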

[9] = read-out: Insulin Like Growth Factor 1 (IGF1), IGF1 (gene 3479); experiment: LTEA_HepaRG_IGF1: Life Technologies and Expression Analysis (LTEA) Assay for Insulin Like Growth Factor 1 (IGF1) using HepaRG (AID 2283506)
Outline: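 Endpoint: IGF1 mRNA change by qRT-PCR, housekeeping-normalized, fitted bidirectionally relative to 0.5% DMSO vehicle. Human HepaRG cells were treated 48 h in serum-free induction medium, eight half-log concentrations topping at 100 uM.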

[10] = read-out: Intercellular Adhesion Molecule 1 (ICAM1), ICAM1 (gene 3383); experiment: LTEA_HepaRG_ICAM1: Life Technologies and Expression Analysis (LTEA) Assay for Intercellular Adhesion Molecule 1 (ICAM1) using HepaRG (AID 2283507)
Outline: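 HepaRG, 48 h exposure, 8-pt half-log series from 100 uM, 0.5% DMSO vehicle, duplicates. Readout: TaqMan qRT-PCR mRNA, housekeeping-normalized (ACTB/GAPDH/POLR2A). Bidirectional curve fit vs DMSO baseline.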

[11] = read-out: Insulin-like growth factor-binding protein 1 (IGFBP1), IGFBP1 (gene 3484); experiment: LTEA_HepaRG_IGFBP1: Life Technologies and Expression Analysis (LTEA) Assay for Insulin-like growth factor-binding protein 1 (IGFBP1) using HepaRG (AID 2283508)
Outline: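 qRT-PCR mRNA read-out (TaqMan, Fluidigm array), normalised to three housekeeping genes; HepaRG cells, 48 h exposure, 8-pt half-log series from 100 uM, 0.5% DMSO vehicle; bidirectional curve fit vs DMSO baseline.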

[12] = read-out: Interleukin 6 (IL6), IL6 (gene 3569); experiment: LTEA_HepaRG_IL6: Life Technologies and Expression Analysis (LTEA) Assay for Interleukin 6 (IL6) using HepaRG (AID 2283509)
Outline: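 Transcript levels, normalized to three housekeeping genes, were quantified by qRT-PCR after 48 h chemical treatment of HepaRG cells. Eight-point half-log series from 100 uM in 0.5% DMSO, duplicates. Fitted both directions against DMSO baseline.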

[13] = read-out: Keratin 19 (KRT19), KRT19 (gene 3880); experiment: LTEA_HepaRG_KRT19: Life Technologies and Expression Analysis (LTEA) Assay for Keratin 19 (KRT19) using HepaRG (AID 2283512)
Outline: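 HepaRG, 48 h chemical exposure, 8-pt half-log CRC from 100 uM, 0.5% DMSO vehicle, duplicates. Readout: TaqMan qRT-PCR of KRT19 mRNA, housekeeping-normalized (ACTB/GAPDH/POLR2A). Bidirectional fit vs DMSO baseline.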

[14] = read-out: Fatty Acid-Binding Protein 1 (FABP1), FABP1 (gene 2168); experiment: LTEA_HepaRG_FABP1: Life Technologies and Expression Analysis (LTEA) Assay for Fatty Acid-Binding Protein 1 (FABP1) using HepaRG (AID 2283494)
Outline: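 FABP1 expression by TaqMan qRT-PCR, normalised to three housekeeping genes, in HepaRG cells after 48 h chemical treatment. Eight-point half-log series topping at 100 uM in 0.5% DMSO, duplicates; gain or loss fitted relative to vehicle.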

[15] = read-out: Interleukin 6 Receptor (IL6R), IL6R (gene 3570); experiment: LTEA_HepaRG_IL6R: Life Technologies and Expression Analysis (LTEA) Assay for Interleukin 6 Receptor (IL6R) using HepaRG (AID 2283510)
Outline: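 In this HepaRG screen, test chemicals act on cells for 48 h at up to 100 uM (eight half-log points, duplicate wells). IL6R expression is quantified by qRT-PCR after normalization to ACTB, GAPDH and POLR2A, with DMSO as baseline.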

Measured: AC50

Sequence of Hypoxia-inducible factor 1-alpha (Homo sapiens) (Q16665 whole entry, looked up): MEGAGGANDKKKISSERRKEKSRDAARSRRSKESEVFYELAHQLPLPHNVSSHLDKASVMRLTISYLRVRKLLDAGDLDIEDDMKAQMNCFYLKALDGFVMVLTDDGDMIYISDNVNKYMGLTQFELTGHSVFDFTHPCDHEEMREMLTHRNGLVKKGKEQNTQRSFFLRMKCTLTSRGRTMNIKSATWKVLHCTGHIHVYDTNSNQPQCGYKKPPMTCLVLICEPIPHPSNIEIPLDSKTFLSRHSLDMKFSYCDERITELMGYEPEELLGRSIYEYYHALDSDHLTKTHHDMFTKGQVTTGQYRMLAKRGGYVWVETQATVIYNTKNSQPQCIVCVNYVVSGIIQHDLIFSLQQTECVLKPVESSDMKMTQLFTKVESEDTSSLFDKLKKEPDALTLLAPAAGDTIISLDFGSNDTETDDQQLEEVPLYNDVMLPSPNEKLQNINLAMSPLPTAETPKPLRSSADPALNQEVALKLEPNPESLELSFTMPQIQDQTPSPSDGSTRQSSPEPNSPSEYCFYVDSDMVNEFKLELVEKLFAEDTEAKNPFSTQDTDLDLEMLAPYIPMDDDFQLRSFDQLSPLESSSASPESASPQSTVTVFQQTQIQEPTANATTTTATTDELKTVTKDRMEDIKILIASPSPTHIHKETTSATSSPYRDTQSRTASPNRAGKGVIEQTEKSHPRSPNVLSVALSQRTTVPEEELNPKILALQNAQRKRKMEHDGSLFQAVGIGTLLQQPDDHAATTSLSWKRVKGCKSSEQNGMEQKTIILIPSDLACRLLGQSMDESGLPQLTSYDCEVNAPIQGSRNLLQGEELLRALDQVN

COP(=O)(OC)OC=C(Cl)Cl
not listed: [14] | [15]
inactive: all other assays above

CC(C)(C)C(O)C(Oc1ccc(Cl)cc1)n1cncn1 (stereo not given)
active: [14] 50 µM and 21.4 µM | [1] 12.8 µM and 14.6 µM and 18 µM | [2] 8.02 µM and 9.92 µM and 1.24 µM | [9] 16 µM and 23.4 µM and 14.4 µM
not listed: [13] | [15]
inactive: all other assays above

O=S1OCC2C(CO1)C1(Cl)C(Cl)=C(Cl)C2(Cl)C1(Cl)Cl (stereo not given)
active: [14] 43.6 µM | [1] 60.4 µM | [2] 40.4 µM | [3] 79.7 µM | [5] 88.6 µM | [9] 42.2 µM | [11] 83.4 µM
not listed: [13] | [15]
inactive: all other assays above

Clc1ccccc1-c1nnc(-c2ccccc2Cl)nn1
active: [14] 18.8 µM | [2] 24 µM
not listed: [4] | [13] | [15]
inactive: all other assays above

Cc1[nH]c(=O)n(C(C)(C)C)c(=O)c1Cl
active: [2] 18.8 µM | [11] 50 µM
not listed: [13]
inactive: all other assays above

CC(C)N(C(=O)COc1nnc(C(F)(F)F)s1)c1ccc(F)cc1
active: [14] 23 µM | [2] 24.7 µM | [3] 50 µM
not listed: [13] | [15]
inactive: all other assays above
